# Screening data as filed in PubChem BioAssay.
# BAP1 block – inhibitors of BAP1 deubiquitinase, primary screen, biochemical, Ub-AMC fluorescence, kinetic; actives 0.48% (n = 72,000); recombinant BAP1, Ub-AMC hydrolysis fluorescence kinetic; hits give low values; Ubiquitin carboxyl-terminal hydrolase BAP1 (Homo sapiens), Q92560; calls only at 20 µM;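 active means activity remaining at or below 50% of control, provided the compound also passes the data quality filters; inactive means the rest, including low values that fail the filters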;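 further: 100% = DMSO wells rate and 0% = substrate alone blank rate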
# D1 mod – D1 CRE-luciferase signal change, two-sided – cell-based, HEK293 D1, dopamine EC30, D1 allosteric modulator project, primary screen | D(1A) dopamine receptor (Homo sapiens), P21728 | dopamine EC30 potentiation; actives deviate in either direction | B-score at 10 µM | actives 5.9% (n = 58,000);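 active means luminescence count or its row- and column-corrected plate score outside the 99.7% band of the plate's sample wells, on either side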
# Target sequence (P21728 whole entry, looked up): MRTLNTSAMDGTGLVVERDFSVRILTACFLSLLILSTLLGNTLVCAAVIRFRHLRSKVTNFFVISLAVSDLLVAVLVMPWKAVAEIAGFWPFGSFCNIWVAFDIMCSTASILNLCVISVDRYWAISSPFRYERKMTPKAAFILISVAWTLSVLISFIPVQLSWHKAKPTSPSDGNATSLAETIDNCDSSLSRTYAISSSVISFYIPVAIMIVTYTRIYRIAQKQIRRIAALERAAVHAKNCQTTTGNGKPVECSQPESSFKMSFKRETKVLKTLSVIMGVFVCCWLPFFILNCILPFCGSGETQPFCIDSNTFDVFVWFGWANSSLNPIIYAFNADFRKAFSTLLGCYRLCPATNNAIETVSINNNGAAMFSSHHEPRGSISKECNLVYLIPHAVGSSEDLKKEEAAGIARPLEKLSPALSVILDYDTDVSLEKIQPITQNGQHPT
# DAT uptake mod – changed hDAT dopamine uptake under cocaine IC80, either direction, primary screen, cocaine antagonist project, cell-based, LLC-PK1 hDAT, [14C]-dopamine uptake, MLSMR; Sodium-dependent dopamine transporter (Homo sapiens), Q01959; LLC-PK1 hDAT cells, [14C]-dopamine uptake with cocaine IC80; actives deviate in either direction; B-score at 10 µM; actives 1.3% (n = 110,000);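 active means Z score or B-score, a plate-position-corrected score, falls beyond the plate's 99.7% confidence bounds, in either direction; inactive means both scores lie inside the 99.7% bounds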;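 further: scored against the spread of the other compound wells on the same plate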
# D1 mod confirm – D1 receptor positive allosteric modulators, retest, confirmation, cell-based, HEK293 D1, CRE-luciferase, duplicate | luminescence at 10 µM | actives 88% (n = 2,200) | shares compounds with D1 mod | dopamine EC30 potentiation; hits give high values;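 active means luminescence in either of two replicates above the same-plate mean plus 3 SD of the low-dose dopamine control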
# D1 ag no DA – D1 receptor agonism without dopamine, confirmation, mechanism study for D1 allosteric modulator project, cell-based, HEK293 D1, CRE-luciferase, secondary assay 1. actives 0.8% (n = 1,900). luminescence, no dopamine; hits give high values. shares compounds with D1 mod. luminescence at 10 µM; in the data active means luminescence above about 3900
# Isoprot counter – counter-screen for D1 modulators: isoproterenol response in HEK293 cells; actives 63% (n = 2,200); shares compounds with D1 mod; HEK293 D1 CRE-luciferase, isoproterenol EC30 counter-screen; hits give high values; AID 647; luminescence at 10 µM;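 active means luminescence in either replicate above plate mean of wells with a partly effective reference agonist dose plus 3 SD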;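 further: isoproterenol raises cAMP through native beta-adrenoceptor Gs so signal bypasses D1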
# An asterisk follows results filed as active; i = inactive; . = no result given. Many of the other results were omitted from the sample, so hits are more common in it than they were.
SMILES,BAP1 block,D1 mod,DAT uptake mod,D1 mod confirm,D1 ag no DA,Isoprot counter
Fc1ccc(-n2c(-c3ccco3)nc3nc4ccccc4nc32)cc1,.,15.5*,0.229,25288*,1548,7444*
c1coc(-c2nc3c4c5c(sc4ncn3n2)CCCC5)c1,i,0.0991,-0.843,.,.,.
Cc1nc(N2CCN(C(=O)c3ccco3)CC2)c2oc3ccccc3c2n1,.,.,0.677,.,.,.
CCc1nc(N)c(C#N)c(-c2ccncc2)c1C,i,4.35*,-0.0103,15468*,1728,3044
CCOC(=O)c1c(C)[nH]c(C(=O)CSc2nc(C)nc3c2cnn3-c2ccccc2)c1C,i,.,.,.,.,.
O=[N+]([O-])c1ccc2oc(SCc3nc4ccccn4c3Br)nc2c1,i,.,.,.,.,.
CC(=O)c1ccc2ccccc2c1OC(=O)c1cccnc1,i,.,.,.,.,.
CCOC(=O)c1c(NC(=O)CSc2nnnn2CC)sc(C)c1C,i,3.87*,0.0217,13084*,1736,3424*
N#Cc1cnn(Cc2ccccc2)c1/N=C/N1CCOCC1,i,5.48*,-0.817,8140*,1300,3072
CCOc1cc(C(=O)NCCOC)ccc1OC,i,4.81*,-0.871,7216*,1968,2724
COc1ccccc1S(=O)(=O)Cc1ccc(C(=O)N2CCCC2)o1,i,0.231,-0.152,.,.,.
CCOc1ccc(-c2nnn(CC(=O)NCc3ccc(F)cc3)n2)cc1OCC,i,1.37,-0.707,.,.,.
Cc1ccccc1N(CCN1C(=O)c2cccc3c(N4CCCCC4)ccc(c23)C1=O)C(=O)c1ccc(S(=O)(=O)N(C)C)cc1,i,.,.,.,.,.
Cn1c(=O)c2c(SCc3ccccc3)nc(-c3ccco3)nc2n(C)c1=O,i,3.25*,-0.000937,12880*,1832,3356
O=S(=O)(Nc1ccc(-c2nc3cccnc3s2)cc1)c1ccc(Cl)s1,.,.,-1.65,.,.,.
COc1ccc(-c2c3c(=O)n(C)c(=O)n(C)c3cn2C2CCCCC2)cc1,i,7.67*,0.994,15660*,1992,3796*
COc1cccc(C2C(C(=O)c3cccs3)=C(O)C(=O)N2CCN(C)C)c1OC (centres undefined),i,2.51*,-0.00233,5748,.,2424
C=CCn1c(SCC(=O)Nc2nc(C)cs2)nnc1C(C)NC(=O)c1ccccc1Cl (centres undefined),.,.,0.0357,.,.,.
O=C1CC(c2ccc(F)cc2)Sc2ccccc2N1 (centres undefined),i,27.5*,1.88,22156*,1556,5328*
COC(=O)C1=C(C)NC(=O)NC1c1ccc(OCc2ccccc2)c(OC)c1 (centres undefined),i,.,.,.,.,.
N#CC1=C(N)NC(SCc2ccc(Cl)cc2)=C(C#N)C12CCCCC2,i,-0.514,1.07,.,.,.
Cc1cc(C)n2nc(-c3sccc3-n3c(C)ccc3C)cc2n1,.,.,1.04,.,.,.
COc1cc(Br)c(C2C(C(=O)OC3CCCC3)=C(C)NC3=C2C(=O)CCC3)cc1OC (centres undefined),i,.,.,.,.,.
CC(=O)c1c(N)c(C#N)c(C)n1-c1ccc(Br)cc1,i,.,0.028,.,.,.
O=C1c2cccc3cccc(c23)N1Cc1c(O)ccc2ccccc12,i,.,.,.,.,.
SMILES,BAP1 block,D1 mod,DAT uptake mod,D1 mod confirm,D1 ag no DA,Isoprot counter
COC(=O)CSc1nc2sc3c(c2c(=O)n1-c1ccc(C)cc1)CC(C)(C)OC3,i,.,.,.,.,.
COc1ccc(/C=N/N=C/c2ccc(OC)c(O)c2)cc1O,.,.,-0.549,.,.,.
Cc1ccccc1-n1nc2c(c1NC(=O)c1ccc(Cl)cc1)CSC2,i,.,.,.,.,.
CC1=C(C(=O)OCc2ccccc2)C(c2ccc(-c3ccccc3)cc2)NC(=O)N1CCCCCC(=O)O (centres undefined),.,.,1.59,.,.,.
CCCc1[nH]nc2c1C1(CCN(C(=O)OCc3ccccc3)CC1)C(C#N)=C(N)O2,i,2.5*,1.58,8040*,1388,4244*
CCN(CC)S(=O)(=O)c1ccc(C(=O)OCC(=O)c2ccc3c(c2)NC(=O)CO3)cc1,.,.,-0.645,.,.,.
CCCSc1nc(NCc2ccco2)c2c3c(sc2n1)COC(C)(C)C3,.,.,1.34,.,.,.
C=CCSc1nc2c(c(=O)[nH]1)C(C)(C1CCCCC1)Cc1ccccc1-2 (centres undefined),i,.,.,.,.,.
COc1ccc(CN(CCC2(c3ccccc3)CCOC(C)(C)C2)C(C)=O)cc1OC (centres undefined),i,.,.,.,.,.
Cc1cc(NC(=O)c2cccnc2)ccc1-c1cc2ccccc2oc1=O,i,.,.,.,.,.
O=c1c(F)cn(C2CCCO2)c(=O)n1Cc1c(F)cccc1Cl (centres undefined),i,6.17*,-0.237,8312*,1800,2872*
COc1ccc(C(=O)Nn2c(C)ccc2C)cc1OC,i,9.63*,0.0204,11780*,1660,3972*
CCn1cc(C(=O)OCC(=O)OC2CC(C)CCC2C(C)C)c(=O)c2ccc(C)nc21 (centres undefined),i,6.39*,0.135,9780*,1408,3792
CCCc1nc2c(nnn2Cc2ccccc2)c(=O)[nH]1,i,7.11*,-1.2,11892*,1408,3336*
CCOCC(=O)Nc1nnc(Cc2ccc(OC)c(OC)c2)s1,i,7.78*,-0.66,12160*,.,2996*
CCCCCCOc1ccc(NC(=O)c2cccs2)cc1,i,.,.,.,.,.
Cc1ccc2c(COC(=O)c3cnc(C)cn3)cc(=O)oc2c1,i,0.5,.,.,.,.
CCOc1ccc(-c2nnn(CC(=O)c3ccc4c(c3)OCCO4)n2)cc1OCC,i,9.26*,-1.21,18056*,1596,4056*
COc1ccc(CN2CCN(C(=O)c3cccs3)CC2)cc1Br,i,6.37*,0.00153,12896*,.,4528*
Nc1nnc(-c2ccccc2)c(-c2ccccc2)n1,i,19.8*,0.0612,20640*,1704,4536*
O=c1[nH]c(C=Cc2ccccc2)c([N+](=O)[O-])c(=O)[nH]1,i,.,.,.,.,.
CCOc1ccc(C(=O)N2CCN(C(=O)c3ccco3)CC2)cc1OCC,i,1.9,0.137,.,.,.
COCCNC(=O)CSc1nc2cc(OC)c(OC)cc2c(=O)n1Cc1ccc(OC)cc1,i,1.13,0.16,.,.,.
CCOC(=O)c1[nH]cnc1C(=O)Nc1ccncc1,i,13.3*,-0.0397,14788*,1588,3840*
CC(C)(C)c1ccc(C(=O)Oc2ccc(Cl)cc2)cc1,i,.,.,.,.,.
